SW480 rereplic = A quantitative high throughput screen for small molecules that induce DNA re-replication in SW480 colon adenocarcinoma cells. SW480 DNA re-replication, Hoechst DNA content imaging, 48 h. Potency, µM (doses to about 46.1 µM), most hits filed as activators. 340,000 compounds, 1.8% hits. AID 624297, 2012; further: nearly all actives have a fitted effect of over 55% in size
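First, 250 cells per well were seeded. Next, compound or vehicle (23 nL) was pinned in, plates sat 48 hr at 37 C. Finally Hoechst was added for 40 min before fluorescence scanning.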
IL-1B inflam inh = qHTS for Inhibitors of Inflammasome Signaling: IL-1-beta AlphaLISA Primary Screen | activity change, % at 57.5 µM | 360,000 compounds, 4.7% hits | AID 743279, 2014 | THP-1 LPS/ATP IL-1B secretion, AlphaLISA, 16 h; active compounds read low; in the data active means activity change below about -50%; inconclusive means mostly about -30% to -49%
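Secreted IL-1B measured by AlphaLISA bead assay after 16 h compound exposure of THP-1 cells; compounds (final up to 57.5 uM) added 1 h before LPS (250 ng/mL) and ATP (1.25 mM) stimulation; lower signal means less secretion.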
MCF10A rereplic = A quantitative high throughput screen for small molecules that induce DNA re-replication in MCF 10a normal breast cells; MCF 10A DNA re-replication, Hoechst nuclear intensity, 48 h; Potency, µM (top dose mostly 46.1 µM), hits mostly activators; 350,000 compounds, 2.9% hits; further: nearly all actives have a fitted effect of over 50% in size
KB-V1 cytotox = qHTS assay for MDR1-selective chemotherapeutics: Primary screen using the drug-selected MDR subline cells KB-V1; KB-V1 MDR cells viability, CellTiter-Glo, 72 h; Potency, µM (series often up to 46.1 µM), hits mostly cytotoxic; 400,000 compounds, 3.4% hits; AID 1347076, 2019; further: nearly all actives have a fitted effect of over 60% in size
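Readout: CellTiter-Glo luminescence, 10 min after addition. Cells: KB-V1 MDR subline, 72 h at 37 degrees C with compound. Analysis: corrected, normalized data fitted to concentration-effect curves.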
KB-3-1 tox = qHTS assay for MDR1-selective chemotherapeutics: Primary screen using the parental adenocarcinoma cell KB-3-1; KB-3-1 viability, CellTiter-Glo ATP luminescence, 72 h; Potency, µM (titrated, usually from 46.1 µM), hits mostly cytotoxic; 400,000 compounds, 1.4% hits; AID 1347075, 2019; further: nearly all actives have a fitted effect of over 60% in size
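72 h, 37 °C compound treatment of KB-3-1 parental cells; CellTiter-Glo added, 10 min, luminescence read. Data corrected against DMSO-only plates and normalized before curve fitting.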
Numbers stand for hits; – = inactive; ? = inconclusive; · = no result given; ! = not confirmed by another sample. Shown are actives, neighbours in structure and some others; about 9.9% of the full set was active somewhere. Unless noted, the call rests on the fitted dose curve; in most records, active means well fitted curve in the direction sought with a large enough effect; inconclusive means small, poorly fitted or top-dose-only effect, or another doubt; inactive means no such curve, though single readings can be large; an effect the other way counts as inactive or inconclusive.

SMILES	SW480 rereplic	IL-1B inflam inh	MCF10A rereplic	KB-V1 cytotox	KB-3-1 tox
Cc1nc(S(=O)(=O)N2CCN(c3cccc(Cl)c3)CC2)cn1C	·	·	·	–	–
Cc1cccc(OCC(=O)Nc2cc(-c3nc4cc(Cl)ccc4o3)ccc2C)c1	·	·	·	–	–
C/C(Cl)=C\Cn1c(O)c(N=NC(N)=S)c2cc(Br)ccc21	?	–	?	?	?
CCN(CC)C(=O)c1sc2c(c1C)c(=O)n(-c1ccc(Cl)c(Cl)c1)c(=O)n2Cc1cc(=O)n2ccccc2n1	·	·	·	–	–
Cc1ccn2c(Nc3ccccc3C)c(-c3ccccn3)nc2c1	–	–	?	?	?
COc1ccc(-n2c(=O)c3ccc(C(=O)NCc4ccc(C)cc4)cc3n(Cc3ccc(Cl)cc3)c2=O)cc1	·	·	·	–	–
CN(C)S(=O)(=O)Oc1cccc(C(=O)Nc2ccccc2Cl)c1	–	–	–	–	–
O=C(c1cc([N+](=O)[O-])ccc1Cl)N1CCN(Cc2ccccc2)CC1	–	-53	?	–	–
C=C1[C@@H](O)[C@@H]2O[C@]3(CC[C@H](/C=C/[C@@H](C)[C@@H]4CC(C)=CC5(O[C@H](C[C@@](C)(O)C(=O)OC)CC[C@H]5O)O4)O3)CC[C@H]2O[C@@H]1[C@@H](O)C[C@H](C)[C@H]1OC2(CCCCO2)CC[C@H]1C (stereo partly drawn)	?	–	?	18µM	?
Cc1ccc(S(=O)(=O)N2CCCCC2CCNC(=O)C(=O)NCc2ccncc2)cc1 (stereo not drawn)	–	–	–	?	–
COc1ccc(Br)c(C(=O)Nc2cc3c(cc2N2CCOCC2)n(C)c(=O)n3C)c1	·	·	·	–	?
Cc1ccn2c(=O)c(C(=O)NCCc3ccc(S(N)(=O)=O)cc3)c(O)nc2c1	·	·	·	–	–
CN(C)C(CNC(=O)c1cc(S(=O)(=O)N(C)c2ccc(F)cc2)ccc1Cl)c1cccs1 (stereo not drawn)	–	–	–	4.11µM	?
O=C(c1cc2c(c(-c3cccc(-c4ccncc4)c3)n1)[C@H](CCO)N(C(=O)c1ccc3c(c1)OCO3)C2)N1CCOCC1	·	–	·	–	?
Cc1ccc2nc(N/N=C/c3ccco3)cc(C)c2c1	?	-56	16µM	?	–
CN(C)S(=O)(=O)c1cccc(NC(=O)c2cccc(S(=O)(=O)N3CCCCC3)c2)c1	–	–	–	18µM	?
CC(C)(C)Nc1nc(SCC(=O)Nc2ccccc2)nc(N2CCOCC2)n1	–	-90	?	?	–
CCN(CC)C1=C(Cl)C(=O)C(Cl)C12OCCO2 (stereo not drawn)	–	·	–	–	–
Nc1cc2c(cc1N)-c1ccccc1C2	?	-52	?	?	?
O=C(Nc1cc(C(F)(F)F)ccc1-n1cncn1)c1ccc([N+](=O)[O-])o1	9.2µM	-94	?	?	21µM
CCOC(=O)C(N)CSC1CC(=O)N(CCc2ccccc2)C1=O (stereo not drawn)	–	–	?	–	–
O=C(CCn1nnc2ccccc21)Nc1nnc(Cc2ccccc2)s1	–	–	–	16.4µM	–
Cc1cc(C)cc(Nc2nnc(-n3nc(C)cc3C)c3ccccc23)c1	·	·	·	–	–
Cc1ccc(S(=O)(=O)Nc2ccc(C(OC(=O)c3ccccc3[N+](=O)[O-])(C(F)(F)F)C(F)(F)F)cc2)cc1	?	-88	?	3.7µM	?
Cc1ccc(C)c(S(=O)(=O)N2CCN(C(=O)c3sccc3C)CC2)c1	–	?	–	9.2µM	–
SMILES	SW480 rereplic	IL-1B inflam inh	MCF10A rereplic	KB-V1 cytotox	KB-3-1 tox
CSc1nnc(-c2sc3cc(Cl)ccc3c2Cl)n1C	–	–	?	18µM	?
CCSc1nnc(NC(=O)C2CC(=O)N(Cc3ccccc3)C2)s1 (stereo not drawn)	–	–	–	?	–
CC1Cc2ccccc2N1C(=O)COC(=O)c1c2c(nc3ccccc13)CCCCC2 (stereo not drawn)	?	?	21µM	9.2µM	?
CN(C)S(=O)(=O)c1cccc(C(=O)Nc2ccc(Cl)cn2)c1	–	–	–	23µM	–
COc1ccc(N(CC(=O)Nc2cc(Cl)ccc2OC)S(=O)(=O)c2c(C)noc2C)cc1	?	–	?	3.3µM	4.6µM
O=C(CSc1nnc(COc2ccc(Cl)cc2)o1)N(c1ccccc1)C1CCS(=O)(=O)C1 (stereo not drawn)	·	–	·	?	?
CC1=CC2=NC(=O)/C(=C\c3ccc(-c4cccc(Cl)c4)o3)C(=N)N2O1	–	–	–	?	4.1µM
COc1cc(/C=C2/C(=N)N3N=C(CC(=O)N4CCOCC4)SC3=NC2=O)ccc1OCc1ccc(F)cc1	–	–	–	–	?
COCCNc1nc(-c2ccccc2F)c2sc(-c3ccccc3)cc2n1	·	?	·	–	–
CCOc1cc(/C=N/NC(=O)C(=O)Nc2cc(Cl)ccc2C)ccc1O	?	–	?	–	–
CC1CC(C)CN(C(=O)/C=C/c2ccc([N+](=O)[O-])s2)C1 (stereo not drawn)	?	?	–	?	–
Oc1[nH]c2c(Cl)cc(Cl)cc2c1N=NC(=S)NCC1CCCO1 (stereo not drawn)	–	–	–	?	5.8µM
COc1ccc(OC)c(S(=O)(=O)N2CCC3(CC2)OCCN3S(=O)(=O)c2ccccc2)c1	?	–	–	–	–
CCOP(=O)(OCC)c1nc(-c2ccccc2Cl)oc1N1CCOCC1	–	–	?	?	–
CCCCC(=O)Nc1nn(CC(C)C)c2nc3ccccc3cc12	?	–	?	16µM	–
Cc1ccc(C(=O)N/N=C\c2ccccc2[N+](=O)[O-])cn1	–	–	–	–	–
CC1CCc2c(C(=O)NCC3CCCO3)csc2C1 (stereo not drawn)	–	–	–	–	–
CCN(CC)S(=O)(=O)c1ccc2c(c1)C(=NO)c1cc(S(=O)(=O)N(CC)CC)ccc1-2	?	–	8.2µM	11.6µM	6.51µM
CNc1nc(Nc2ccc(C)c(Cl)c2)c2cnn(C)c2n1	–	–	?	?	?
CC(C)(C)c1ccc(C(=O)Nc2ccc(-c3nc4ccccc4[nH]3)cc2)cc1	·	·	·	–	–
O=C(CSc1nc2ccccc2nc1SCC(=O)N1CCCCC1)N1CCCCC1	–	-59	–	–	–
COc1ccc(C(=O)Oc2c(CN3CCOCC3)cc(Cl)c3cccnc23)cc1	?	–	?	?	10µM
Oc1ccccc1N1CCN(Cc2ncc(-c3ccccc3)o2)CC1	–	-53	–	–	–
